TbPYK inhibitor – qHTS of Trypanosoma Brucei Inhibitors | TbPYK enzyme, Kinase-Glo Plus ATP luminescence, 45 min | actives 0.12% (n = 410,000) | Potency, µM (highest dose often 76.8 µM), for inactives: at the top dose activity, negative = inhibition, actives largely listed as inhibitors; further: on the % scale 0 is the no-effect control and ±100 the full control effect; nearly all actives have a fitted effect of over 50% in size
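Enzyme and substrate buffer are dispensed first and compound is pin-transferred. ADP at 130 uM final then starts the reaction, which runs 45 min at room temperature. Detection reagent is added for 10 min before luminescence is imaged.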
AmpC inh detg – qHTS Inhibitors of AmpC Beta-Lactamase (assay with detergent); AmpC hydrolysis of nitrocefin, absorbance 480 nm, 0.01% Triton; P00811; Potency, µM (top dose mostly 114 µM), for the others: at the top dose activity change, negative = inhibition, hits mostly inhibitors; actives 0.041% (n = 370,000);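 further: 0% = no-compound wells and -100% = no-enzyme wells; nearly all actives have a fitted effect of over 25% in size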
Target sequence (P00811 whole entry, looked up): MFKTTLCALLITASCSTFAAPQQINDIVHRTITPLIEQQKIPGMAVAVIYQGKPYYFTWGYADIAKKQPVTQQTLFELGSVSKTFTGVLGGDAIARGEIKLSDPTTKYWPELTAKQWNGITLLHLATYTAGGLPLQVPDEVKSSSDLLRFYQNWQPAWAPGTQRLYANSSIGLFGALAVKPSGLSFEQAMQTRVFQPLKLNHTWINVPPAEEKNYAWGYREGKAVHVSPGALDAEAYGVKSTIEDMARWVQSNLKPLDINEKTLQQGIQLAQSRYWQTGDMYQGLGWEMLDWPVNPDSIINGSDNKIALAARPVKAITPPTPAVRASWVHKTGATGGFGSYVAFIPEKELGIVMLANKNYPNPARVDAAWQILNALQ
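AmpC (5.3 nM in the dispensed reagent) in 20 mM phosphate pH 7.0 with 0.01% (detergent screen) or 0.0001% Triton X-100 was preincubated with compounds for 15 min at room temperature. Nitrocefin was then added from an 800 uM solution, and hydrolysis was followed at 480 nm.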
AmpC no deterg – qHTS Inhibitors of AmpC Beta-Lactamase (assay without detergent); AmpC nitrocefin hydrolysis, absorbance 480 nm, 0.0001% Triton; actives 0.52% (n = 330,000); P00811; Potency, µM (titrated, usually from 57.1 µM), for inactives: top-dose activity change, negative = inhibition, most hits filed as inhibitors; AID 485341, 2010;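 further: plate controls were no compound for no effect and no enzyme for full effect; nearly all actives have a fitted effect of over 20% in size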
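20 mM phosphate pH 7.0 + 0.01% (detergent screen) or 0.0001% Triton X-100; 5.3 nM AmpC reagent; cpd preinc 15 min RT; nitrocefin (800 uM stock) to start; A480 q20 s × 4 min; Activity was normalised to no-enzyme and no-compound control wells.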
RE007 growth inh – qHTS Assay for Inhibitors of the HIV-1 protein Vpr; S. pombe RE007 Vpr strain, BacTiter-Glo ATP luminescence, 24 h; Potency, µM (doses to about 92.2 µM), inactives show at the top dose activity change, negative = less growth, usual class: inhibitors; actives 0.21% (n = 360,000); active means well fitted falling curve with a large enough effect; inconclusive means small, poorly fitted or top-dose-only effect; inactive means no such curve, though single readings can be large or run the other way; further: on the % scale 0 is the no-effect control and ±100 the full control effect; nearly all actives have a fitted effect of over 50% in size
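Fission yeast strain RE007, carrying one chromosomally integrated HIV-1 vpr copy, was seeded at OD 0.01 in PMG+AL medium with 23 nL pinned compound. After 24 h at 30 °C and 99% humidity, viability was read by BacTiter-Glo luminescence.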
Sm TGR inh – qHTS Assay for the Inhibitors of Schistosoma Mansoni Peroxiredoxins | Schistosoma mansoni thioredoxin glutathione reductase (TGR), Q962Y6 | purified TGR, DTNB reduction, TNB absorbance 405 nm | Potency, µM (titrated, usually from 114 µM), without a hit: at the highest dose activity change, negative = inhibition, usual class: inhibitors | actives 3% (n = 360,000) | AID 485364, 2010; further: on the % scale 0 is the no-effect control and ±100 the full control effect; nearly all actives have a fitted effect of over 60% in size
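TGR 20 nM + NADPH 100 uM (dispensed conc.), cpd preinc 15 min RT; start with NADPH (500 uM addition) then DTNB (15 mM addition). Kinetic TNB absorbance, 405 nm filter. Four-parameter Hill fit across titration.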
SARS PLpro yeast – qHTS of Yeast-based Assay for SARS-CoV PLP; S. cerevisiae expressing SARS-CoV PLpro, growth rescue; Potency, µM (titrated, usually from 32.9 µM), without a hit: top-dose activity, positive = growth rescue, most hits filed as activators; actives 0.19% (n = 330,000); calls by dose curve; further: 0% is about no effect; nearly all actives have a fitted effect of over 55% in size
* marks the source's active call; other numbers are inactive results; ? = inconclusive; / = no result given; [ ] = another dose, or the depositor's remark. Compounds with a hit are over-represented: about 3.3% of the library has one in this group of screens. Unless noted, the call rests on the fitted dose curve; in most records, active means well fitted curve in the direction sought with a large enough effect; inconclusive means small, poorly fitted or top-dose-only effect, or another doubt; inactive means no such curve, though single readings can be large; an effect the other way counts as inactive or inconclusive. Potency means the concentration at half of the fitted maximal effect.

SMILES | TbPYK inhibitor | AmpC inh detg | AmpC no deterg | RE007 growth inh | Sm TGR inh | SARS PLpro yeast
CCc1ccc(CNc2ccc3c(c2)ncn3CC)cc1 | -7.7% | -4.4% | 0.2% | -27.6% | 4.47µM* | -4.7%
CN=c1scc(-c2cccs2)n1/N=C/c1ccc(O)c(O)c1O | ? | 3.6% | ? | -24.7% | ? | -79.0%
COc1ccc(N2CCCC2)c(NC(=O)COc2ccccc2)c1 | -0.1% | -8.8% | -22.0% | -24.1% | -31.5% | -17.2%
CCc1cccc2c(C(=O)CSc3nncn3-c3ccc(OC)cc3)c[nH]c12 | -6.8% | -12.8% | -2.7% | 4.6% | 1.8% | -0.6%
S=C(Nc1cccnc1)Nc1cccc2cnccc12 | 1.3% | ? | -13.4% | -17.6% | 44.7µM* | -4.8%
CC(C)(C)OC(=O)N1CCC(c2c(C(=O)N3CCN(c4ccccn4)CC3)cnn2-c2ccc(F)cc2F)CC1 | -1.0%[15.4 µM] | 2.2% | / | / | -3.2% | /
CCOc1ccc(-c2c(C)nn3c(C)c(C(=O)NCC(C)c4ccccc4)cnc23)cc1OCC (stereo not given) | 5.3% | 19.8% | / | / | -1.6% | /
COc1cc(OC)c(NC(=O)Nc2sc3nc4n(c(=O)c3c2C)CCC(C)CC4)cc1Cl (stereo not given) | 0.0% | 23.5% | / | / | -1.4% | /
O=C1/C(=C/C=C/c2ccco2)SC(=S)N1c1ccc(O)cc1 | -9.2% | -1.0% | 15.8µM* | -15.4% | 4.47µM* | -7.7%
On1ccccc1=S | ? | ? | -41.7% | 4.47µM* | -30.7% | /
COC(=O)c1c(C)[nH]c(O)c1C=Nc1ccc(C#N)cc1 | -9.1% | 2.3% | -22.7% | 11.1% | 12.6µM* | -0.7%
Cc1ccc(CN(C(=O)c2ccccc2[N+](=O)[O-])C2CCS(=O)(=O)C2)o1 (stereo not given) | 2.2% | 3.6% | -0.6% | 2.5% | 31.6µM* | -2.6%
CNC(=S)Nc1ccc2nc(C)oc2c1 | 1.3% | -1.1% | -19.4% | 1.5% | -3.3% | 0.1%
CCOC(=O)[C@H]1[C@H]2COc3cc(OC)ccc3[C@@H]2N2C(=O)CN(Cc3ccco3)C(=O)[C@@]12C | -14.6% | -9.4% | 57.2% | 1.5% | 17.8µM* | -1.9%
CO/N=C(/C(=O)N[C@@H]1C(=O)N2C(C(=O)O)=C(CSC(=O)c3ccco3)CSC12)c1csc(N)n1 (stereo not given in full) | 0.3% | / | / | / | / | /
Cc1ccc(C2/C(=C(/O)c3cnn(-c4ccccc4)c3C)C(=O)C(=O)N2CCN2CCOCC2)o1 (stereo not given) | -0.1% | 6.2% | 27.1% | -0.6% | 22.4µM* | 3.5%
CCOC(=O)CCCCC(=O)c1[nH]c(=O)[nH]c1CSc1nc(C)cc(=O)[nH]1 | 1.2% | ? | -8.1% | 5.6% | 2.51µM* | 0.8%
Cc1ccc(NC(=O)c2ccc([N+](=O)[O-])o2)cc1S(=O)(=O)N1CCOCC1 | -6.1% | 3.6% | -23.4% | -9.2% | 14.1µM* | -2.5%
CCc1cc(-c2n[nH]c(=S)n2Cc2ccccc2)cs1 | ? | -11.3% | -16.7% | -23.6% | 3.6% | -1.4%
CCOC(=O)C1(N(CC)CC)Sc2cc(C)ccc2NC1=O (stereo not given) | -5.0% | ? | -55.3% | -8.6% | 12.7% | -11.3%
COc1ccc(NC(=O)c2c(NCc3cccs3)sc3c2CCCC3)c(OC)c1 | -7.2%[15.4 µM] | 12.7% | / | / | -5.2% | /
NC(=O)c1c(NC(=O)COC(=O)c2ccc(O)c(Cl)c2)sc2c1CCCC2 | -24.5% | / | 15.8µM* | -17.3% | / | 1.7%
Nc1nonc1-c1nc2ccccc2n1CC(=O)N/N=C/c1ccc(-c2ccccc2C(=O)O)o1 | 2.6% | 3.7% | -39.0% | 19.7% | 39.8µM* | 1.3%
CC(C)CN(C(=O)c1ccc(N2CCCC2=O)cc1)c1c(N)n(Cc2ccccc2)c(=O)[nH]c1=O | -2.7% | -10.1% | -6.2% | 3.2% | 39.8µM* | -5.6%

Screening data deposited in PubChem by National Center for Advancing Translational Sciences (NCATS).
